Experimental data as given in PubChem BioAssay (NCATS).
Records with an inconclusive call do not appear. Unmarked numbers belong to inactive results. The source made the active and inactive calls. Unless noted, the call rests on the fitted dose curve.

molecular target: Peroxisome proliferator-activated receptor delta (Homo sapiens) (UniProt Q03181); test: qHTS assay for small molecule agonists of peroxisome proliferator-activated receptor delta signaling (AID 588534); details: HEK293T PPARdelta-UAS-bla, beta-lactamase ratio, 18 h; series mostly up to 76.7 µM; activation: at the top concentration;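 further: 0% = DMSO basal wells and 100% = positive control agonist at 10 µM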
Sequence (Q03181 whole entry, looked up): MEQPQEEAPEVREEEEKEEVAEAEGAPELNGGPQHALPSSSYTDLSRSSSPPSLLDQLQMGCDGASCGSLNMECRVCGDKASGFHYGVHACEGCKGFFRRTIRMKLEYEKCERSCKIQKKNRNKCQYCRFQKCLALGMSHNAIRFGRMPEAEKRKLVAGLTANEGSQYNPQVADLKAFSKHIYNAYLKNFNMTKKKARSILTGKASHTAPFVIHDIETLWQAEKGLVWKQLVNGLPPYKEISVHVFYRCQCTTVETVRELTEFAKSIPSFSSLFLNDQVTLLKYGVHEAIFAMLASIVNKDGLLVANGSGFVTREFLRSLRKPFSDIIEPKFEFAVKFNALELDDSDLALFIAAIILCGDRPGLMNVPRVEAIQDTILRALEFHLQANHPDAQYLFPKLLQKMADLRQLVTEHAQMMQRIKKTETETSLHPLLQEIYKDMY
Method in brief: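 Agonist-mode beta-lactamase reporter readout (CCF4 dye, 2 h at RT) after 18 h at 37 °C exposure to a titration; Hill-equation fitting gave EC50 and maximal response.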

For `CN1[C@H]2CC(OC(=O)[C@H](CO)c3ccccc3)C[C@H]1[C@H]1O[C@H]12` (some centres undefined), the outcome was “inactive”.

In order of falling “activation” value:
1. O=C1C=C2C(=CCOC2O)O1 (centres undefined)  8.6%
2. CC(C)=O  5.58%
3. CCCCN(CC)c1c([N+](=O)[O-])cc(C(F)(F)F)cc1[N+](=O)[O-]  -2.83%
4. c1ccc2ncccc2c1  -15%

molecular target: Vitamin D3 receptor (Homo sapiens) (UniProt P11473); test: qHTS assay for small molecule agonists of vitamin D receptor signaling (AID 588543); details: HEK293T VDR-UAS-bla, beta-lactamase ratio, 16 h; series mostly up to 76.8 µM; activation: at the top concentration;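 further: 0% = DMSO basal and 100% = reference agonist control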
Sequence (P11473 whole entry, looked up): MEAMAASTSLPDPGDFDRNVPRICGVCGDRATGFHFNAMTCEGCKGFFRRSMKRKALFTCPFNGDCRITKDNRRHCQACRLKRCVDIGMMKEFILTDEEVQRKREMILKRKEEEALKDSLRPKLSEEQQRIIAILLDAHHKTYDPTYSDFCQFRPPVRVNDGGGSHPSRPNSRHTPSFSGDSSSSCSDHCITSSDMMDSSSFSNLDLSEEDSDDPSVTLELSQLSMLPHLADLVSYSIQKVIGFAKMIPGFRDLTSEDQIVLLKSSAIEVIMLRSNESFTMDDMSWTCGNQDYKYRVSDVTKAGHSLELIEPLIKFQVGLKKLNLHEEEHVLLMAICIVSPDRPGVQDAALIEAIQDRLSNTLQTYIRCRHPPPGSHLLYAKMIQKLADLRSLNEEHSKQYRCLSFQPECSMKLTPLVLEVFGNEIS
Method in brief: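 Reporter cells (HEK293T, VDR-UAS-bla) were seeded in medium with 2% charcoal-stripped serum and incubated 5 h, then compounds in concentration series were added for 16 h at 37 °C. Stimulation was scaled between DMSO basal and 50 nM 1α,25-dihydroxyvitamin D3.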

In order of falling “activation” value:
1. O=C1C=C2C(=CCOC2O)O1 (centres undefined)  26.1%
2. CSc1nc(NC(C)C)nc(NC(C)C)n1  4.09%
3. CCCCN(CC)c1c([N+](=O)[O-])cc(C(F)(F)F)cc1[N+](=O)[O-]  -0.461%

molecular target: Thyroid hormone receptor beta (Homo sapiens) (UniProt P10828); test: qHTS assay for small molecule agonists of thyroid hormone receptor beta signaling (AID 588545); details: TR-UAS-bla GripTite HEK 293, beta-lactamase ratio, agonist mode, 18 h; series mostly up to 76.7 µM; activation: at the top concentration;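 further: 0% = DMSO only and 100% = 10 nM T3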
Sequence (P10828 whole entry, looked up): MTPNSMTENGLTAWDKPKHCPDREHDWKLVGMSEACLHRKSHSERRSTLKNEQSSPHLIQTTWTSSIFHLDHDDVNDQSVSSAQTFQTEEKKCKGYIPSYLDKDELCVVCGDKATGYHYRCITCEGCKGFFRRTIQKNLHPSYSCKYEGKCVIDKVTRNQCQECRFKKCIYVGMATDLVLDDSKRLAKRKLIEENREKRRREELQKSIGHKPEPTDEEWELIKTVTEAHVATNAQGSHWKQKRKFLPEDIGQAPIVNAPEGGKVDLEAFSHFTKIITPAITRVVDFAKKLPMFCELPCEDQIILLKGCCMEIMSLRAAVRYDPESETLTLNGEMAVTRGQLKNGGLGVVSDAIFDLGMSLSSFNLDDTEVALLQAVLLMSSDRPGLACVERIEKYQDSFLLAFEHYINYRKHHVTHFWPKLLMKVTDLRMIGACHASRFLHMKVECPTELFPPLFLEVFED
Method in brief: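 TR-UAS-bla GripTite HEK 293 cells (2500/well, medium with 2% charcoal/dextran FBS) were treated in agonist mode for 18 h at 37 C, titrated. Beta-lactamase was read by CCF4 ratio after 2 h; normalized to 10 nM T3 (100%) and DMSO, Hill-fitted for EC50 and efficacy.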

In order of rising “activation” value:
1. CCCCN(CC)c1c([N+](=O)[O-])cc(C(F)(F)F)cc1[N+](=O)[O-]  5.94%
2. CSc1nc(NC(C)C)nc(NC(C)C)n1  10%
3. N#Cc1c(Cl)c(Cl)c(Cl)c(C#N)c1Cl  21.6%

molecular target: Thyroid hormone receptor beta (Homo sapiens) (UniProt P10828); test: qHTS assay for small molecule antagonists of thyroid hormone receptor beta signaling (AID 588547; active means well fitted inhibition curve with a large enough effect in the signal ratio, with a control signal flat, not every such curve was filed as active; the % refers to the signal ratio; further: potency means the concentration at half of the fitted maximal effect;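 on activity change % (negative = inhibition): cells stimulated with 0.4 nM T3 agonist during compound exposure; on the % scale 0 is the no-effect control and ±100 the full control effect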); details: TR-UAS-bla HEK293, beta-lactamase ratio, antagonist mode, 18 h
Method in brief: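 TR-UAS-bla GripTite HEK293 cells in 2% charcoal/dextran FBS medium were preincubated 4 h at 37 C, given compound (0.59 nM to 92 uM) plus 0.4 nM T3 (final) for 18 h, then CCF4 for 2 h at RT; Hill fit gave IC50.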

In order of rising activity change % (negative = inhibition):
1. CCCCN(CC)c1c([N+](=O)[O-])cc(C(F)(F)F)cc1[N+](=O)[O-]  -21.6%
2. CSc1nc(NC(C)C)nc(NC(C)C)n1  -0.16%

With `N#Cc1c(Cl)c(Cl)c(Cl)c(C#N)c1Cl` the Potency was 2.51 µM (active).
